CtBP-E1A blk = inhibitors of CtBP/E1A interaction | AlphaScreen GST-E1A/His-CtBP binding, 1536-well; hits give low values | 0.49% of 340,000 active | AID 651724 | activity change, % (no concentration beside the values); in the data active means activity change below about -65%; inconclusive means mostly about -30% to -63%; further: on the % scale 0 is the no-effect control and ±100 the full control effect
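In 5 uL wells, 23 nL compound meets equimolar GST-E1A and His-CtBP (5X stock 125 nM each) for 2 h, 37 °C. Beads (5X, 50 ug/mL) then 1 h, 37 °C, dark.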
Six1-Eya2 inh = inhibitors of human Six1/Eya2 interaction; Q15475+O00167; AlphaScreen GST-Six1/His-Eya2 binding, biochemical; hits give low values; activity change, % (no concentration beside the values); 0.56% of 360,000 active; AID 651725; in the data active means activity change below about -65%; inconclusive means mostly about -30% to -63%; further: on the % scale 0 is the no-effect control and ±100 the full control effect
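Compounds are tested against tagged Six1 and Eya2 proteins bridged by glutathione donor and nickel acceptor beads; after a one-hour incubation at 37 °C without light, AlphaScreen emission is recorded.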
BAZ2B inh = blocks human BAZ2B | Q9UIF8 | AlphaScreen BAZ2B-H3K14Ac peptide displacement | Potency, µM (top dose mostly 114 µM), for the others: at the highest dose activity change, negative = inhibition, most hits filed as inhibitors | 4.4% of 360,000 active; further: potency means the concentration at half of the fitted maximal effect; on the % scale 0 is the no-effect control and ±100 the full control effect; nearly all actives have a fitted effect of over 60% in size
Target sequence (Q9UIF8 whole entry, looked up): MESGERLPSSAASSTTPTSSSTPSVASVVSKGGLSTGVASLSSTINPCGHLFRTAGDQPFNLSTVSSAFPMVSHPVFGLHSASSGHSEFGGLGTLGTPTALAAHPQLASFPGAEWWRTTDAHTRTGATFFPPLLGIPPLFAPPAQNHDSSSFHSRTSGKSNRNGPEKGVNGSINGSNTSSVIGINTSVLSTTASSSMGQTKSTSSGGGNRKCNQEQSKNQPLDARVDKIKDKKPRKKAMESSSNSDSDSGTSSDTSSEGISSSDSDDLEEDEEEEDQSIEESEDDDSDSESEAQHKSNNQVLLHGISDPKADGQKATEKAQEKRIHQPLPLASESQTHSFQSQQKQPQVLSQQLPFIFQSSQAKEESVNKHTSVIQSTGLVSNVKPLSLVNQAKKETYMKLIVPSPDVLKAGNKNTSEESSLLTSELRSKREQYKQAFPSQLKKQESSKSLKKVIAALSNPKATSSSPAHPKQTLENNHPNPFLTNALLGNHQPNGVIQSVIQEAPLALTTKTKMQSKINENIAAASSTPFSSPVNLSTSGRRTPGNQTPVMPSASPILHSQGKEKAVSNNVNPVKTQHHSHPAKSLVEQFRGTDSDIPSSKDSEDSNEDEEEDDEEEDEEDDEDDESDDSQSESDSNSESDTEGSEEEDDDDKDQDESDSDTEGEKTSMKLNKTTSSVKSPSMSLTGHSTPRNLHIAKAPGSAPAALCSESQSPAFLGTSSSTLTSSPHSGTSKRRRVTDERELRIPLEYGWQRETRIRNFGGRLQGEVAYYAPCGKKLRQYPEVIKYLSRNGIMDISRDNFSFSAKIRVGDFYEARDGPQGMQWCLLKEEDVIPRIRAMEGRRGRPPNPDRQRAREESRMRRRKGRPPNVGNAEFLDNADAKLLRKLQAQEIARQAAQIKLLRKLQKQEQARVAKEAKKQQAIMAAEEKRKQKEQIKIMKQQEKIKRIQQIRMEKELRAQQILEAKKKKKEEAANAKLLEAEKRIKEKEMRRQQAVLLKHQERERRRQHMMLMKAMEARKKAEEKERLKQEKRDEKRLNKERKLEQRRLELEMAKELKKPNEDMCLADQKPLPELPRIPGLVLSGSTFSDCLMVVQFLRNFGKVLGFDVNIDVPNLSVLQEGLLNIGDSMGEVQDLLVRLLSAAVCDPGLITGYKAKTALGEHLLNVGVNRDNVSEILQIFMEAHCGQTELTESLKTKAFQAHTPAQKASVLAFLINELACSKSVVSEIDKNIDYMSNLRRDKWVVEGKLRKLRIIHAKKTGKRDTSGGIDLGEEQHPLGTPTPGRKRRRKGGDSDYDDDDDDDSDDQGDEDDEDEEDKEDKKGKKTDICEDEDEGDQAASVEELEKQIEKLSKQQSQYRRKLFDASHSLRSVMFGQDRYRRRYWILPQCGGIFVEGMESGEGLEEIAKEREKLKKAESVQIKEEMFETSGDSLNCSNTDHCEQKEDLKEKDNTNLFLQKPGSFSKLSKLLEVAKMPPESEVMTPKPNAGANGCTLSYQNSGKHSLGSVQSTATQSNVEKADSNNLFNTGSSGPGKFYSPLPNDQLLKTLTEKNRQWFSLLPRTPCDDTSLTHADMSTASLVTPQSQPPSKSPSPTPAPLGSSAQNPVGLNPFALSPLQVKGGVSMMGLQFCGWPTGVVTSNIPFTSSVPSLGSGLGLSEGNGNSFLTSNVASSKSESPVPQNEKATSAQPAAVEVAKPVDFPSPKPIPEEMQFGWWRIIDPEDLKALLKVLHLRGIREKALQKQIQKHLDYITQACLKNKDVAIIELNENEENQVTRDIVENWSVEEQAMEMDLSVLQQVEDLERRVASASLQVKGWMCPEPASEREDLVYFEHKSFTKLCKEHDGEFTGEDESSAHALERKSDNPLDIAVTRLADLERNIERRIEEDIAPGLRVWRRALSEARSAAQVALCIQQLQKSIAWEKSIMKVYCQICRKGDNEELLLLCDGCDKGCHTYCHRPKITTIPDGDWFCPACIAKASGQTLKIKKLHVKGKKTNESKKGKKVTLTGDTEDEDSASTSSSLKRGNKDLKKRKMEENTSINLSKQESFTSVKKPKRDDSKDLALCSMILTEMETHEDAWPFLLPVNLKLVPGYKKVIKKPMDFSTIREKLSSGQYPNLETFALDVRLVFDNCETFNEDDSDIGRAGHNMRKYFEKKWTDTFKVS
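Complex of BAZ2B and biotin-H3K14Ac (50 nM apiece) forms over 30 min at RT, then faces library compounds up to 110 uM for another 30 min; AlphaScreen beads added, 20 min dark incubation, luminescence read.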
HP1b binding inh = inhibitors of HP1-beta chromodomain binding to methylated histone tails; AlphaScreen HP1-beta / biotin-H3K9me3 peptide binding; Potency, µM (top dose mostly 114 µM), inactives show at the top dose activity change, negative = inhibition, hits mostly inhibitors; 0.56% of 390,000 active; AID 540317; further: potency means the concentration at half of the fitted maximal effect; nearly all actives have a fitted effect of over 70% in size
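HP1-beta protein (50 nM final) preincubated 30 min at room temperature with biotinylated H3(1-18)K9me3 peptide (50 nM) in PBS pH 7.4, 0.01% Tween-20, then compound added for 30 min. AlphaScreen streptavidin donor/nickel chelate acceptor beads (10 ug/mL final), 30 min dark, luminescence read.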
JMJD2A Tudor inh = JMJD2A Tudor domain (human) inhibition | O75164 | AlphaScreen JMJD2A-Tudor / H3K4me3 peptide binding | Potency, µM (highest dose often 114 µM), for the others: at the top dose activity change, negative = inhibition, hits mostly inhibitors | 4.4% of 390,000 active | AID 504339; further: potency means the concentration at half of the fitted maximal effect; on the % scale 0 is the no-effect control and ±100 the full control effect; nearly all actives have a fitted effect of over 50% in size
G9a block = blocks human histone lysine methyltransferase G9a. 8.8% of 350,000 active. G9a H3K9 monomethylation, AlphaScreen, 2 h. AID 504332. Potency, µM (top dose mostly 102 µM), inactives show at the highest dose activity, negative = inhibition, actives largely listed as inhibitors; further: potency means the concentration at half of the fitted maximal effect; on the % scale 0 is the no-effect control and ±100 the full control effect; nearly all actives have a fitted effect of over 75% in size
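AlphaScreen detection with an anti-monomethyl H3K9 antibody quantified product after a 2 h room-temperature reaction containing 500 nM biotinylated H3K9 peptide, 20 µM SAM and 20 nM enzyme, which had been preincubated 15 min with compound.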
* marks the source's active call; other numbers are inactive results; ? = inconclusive; . = no result given; ! = not confirmed by another sample; [ ] = dose if it differs, or a comment. Only some compounds are listed: those with a hit (about 10% of all), similar ones and a draw of the others. Unless noted, the call rests on the fitted dose curve; in most records, active means well fitted inhibition curve with a large enough effect; inconclusive means small, poorly fitted or top-dose-only effect; inactive means no such curve, though single readings can be large or run the other way.

SMILES	CtBP-E1A blk	Six1-Eya2 inh	BAZ2B inh	HP1b binding inh	JMJD2A Tudor inh	G9a block
CCOC(=O)c1cc(NC(=O)c2ccccc2)c(=O)oc1C(F)(F)F	-11.4	-0.6	-2.9%	33.2%	-7.5%	?
Cc1ccc(C)c(NC(=O)CSc2nnc(CNC(=O)c3ccccc3)n2-c2ccccc2)c1	.	.	-14.4%	39.6%	-4.4%	-5.5%[59 µM]
O=S1(=O)CCC(NC(=S)NCCNC(=S)NC2CCS(=O)(=O)C2)C1 (centres undefined)	12.1	8.1	8.9%	39.4%	-10.1%	50.1µM*
COc1cc(-c2cc(C(=O)Nc3ccc(S(=O)(=O)NCc4ccco4)cc3)c3ccccc3n2)cc(OC)c1OC	-1.0	3.3	-2.4%	11.8%	-16.4%	-39.1%[59 µM]
Oc1c(Cl)cc(Cl)c(Cl)c1CN1CCOCC1	-16.6	-9.4	.	-1.0%	-3.4%	.
N#Cc1ccc(C(=O)N(Cc2ccco2)Cc2cccs2)cc1	.	.	.	10.1%[57 µM]	-27.7%[57.1 µM]	.
Cc1cccc(C)c1NC(=O)CCCSc1nnc(N)s1	0.2	4.0	-2.8%	48.2%	-2.3%	50.1µM*
O=C(NNc1ccccc1F)c1sccc1Cl	.	.	.	62.2%	0.0%	.
COc1ccc(CN2CCC3C=CCC(C(=O)O)C3C2=O)cc1OC (centres undefined)	.	.	.	28.7%	-7.6%	.
Cn1c(=N)c(S(=O)(=O)c2ccc(F)cc2)cc2c(=O)n3ccccc3nc21	-15.5	-10.9	5.5%	27.6%	0.7%	.
CC(=O)Nc1cc(O)c2nonc2c1O	.	.	.	?	25.1µM*	.
CC1=NN(c2cccc(C(=O)O)c2)C(=O)/C1=C\C=C\c1ccco1	3.4	?	10µM*	12.6µM*	8.91µM*	7.94µM*
COC(=O)c1sccc1NC(=O)c1cccnc1	-11.6	-5.9	3.4%	-1.4%	89.1µM*	1.4%[59 µM]
O=C(NC(=S)Nc1cccnc1Cl)c1ccc(Cl)cc1	-0.5	-6.6	-19.6%	-4.2%	-3.5%	39.8µM*
COCCNC(=O)c1cnc2sc(N3CCC(C)CC3)nn2c1=O	.	.	0.2%	13.2%	2.6%	0.5%[59 µM]
O=C(NCc1ccc(F)cc1)c1cc2ccccc2o1	2.7	-1.8	-9.3%	40.3%	0.7%	79.4µM*
CC1=NN(C(N)=S)C(=O)C1N=Nc1ccccc1O (centres undefined)	.	-28.4	50.1µM*	46.9%	56.2µM*	.
COc1cccc(CN2C(=O)c3ccccc3C2C(=O)NCCc2ccccc2)c1 (centres undefined)	.	.	1.1%	26.0%	-9.6%	4.5%[59 µM]
CCc1sc(C(=O)N(CCCOC)c2c(N)n(CC(C)C)c(=O)[nH]c2=O)cc1C	0.3	-0.4	-5.2%	29.9%	-7.4%	0.794µM*
Cc1ccc(C)c(NC(=O)CCc2c(C)n(C)c3cc(-c4ccccc4C)nn3c2=O)c1	.	.	1.7%	12.5%[57 µM]	-15.2%	12.9%[59 µM]
CCOC(=O)c1scc(-c2ccccc2)c1S(=O)(=O)Nc1ccc(N(C)C)cc1	.	.	20µM*	?	14.1µM*	4.47µM*
CC(=O)Nc1nc(C)c(S(N)(=O)=O)s1	16.6	2.4	-0.7%	41.9%	-6.8%	1.9%
CCN(CC)CCCN1C(=O)C(=O)/C(=C(/O)c2ccc3c(c2)OCCO3)C1c1ccco1 (centres undefined)	11.8	-1.6	-23.5%	21.3%	-9.7%	50.1µM*
Cc1nc(C(=O)NNC(=O)c2ccccc2)c(C(F)(F)F)o1	5.9	0.1	-32.6%	55.2%	?	4.47µM*
CCOc1ccc(C(=O)Nc2ccc3nn(-c4ccc(OC)c(Cl)c4)nc3c2)cc1	.	.	1.9%	24.0%	-16.7%	-2.4%[59 µM]
SMILES	CtBP-E1A blk	Six1-Eya2 inh	BAZ2B inh	HP1b binding inh	JMJD2A Tudor inh	G9a block
CCC(=O)Nc1nc2nc(C)cc(=O)n2[nH]1	-1.2	11.3	56.2µM*	4.8%	31.6µM*	-19.8%[59 µM]
CC(=O)c1c(C)[nH]c(C(=O)OCC(=O)Nc2ccc(Cl)c(S(=O)(=O)N(C)C)c2)c1C	.	-9.6	70.8µM*	23.3%	-25.2%	.
COCCn1c(=N)c(C(=O)NCc2ccco2)cc2c(=O)n3ccccc3nc21	-22.4	-21.2	-7.1%	7.6%	-31.2%	56.2µM*
CCN(CC)CCNC(=O)c1cc2c(-c3cccc(OC)c3)nn(C)c2s1	-18.4	-19.9	-0.9%	-4.2%	-5.5%	79.4µM*!
COc1ccc(NC(=S)NC(=O)C2CCC2)cc1	8.0	0.2	-2.0%	65.3%	-33.0%	.
COc1ccccc1CN1CCCCCC1	-10.7	15.3	?	?	1.26µM*	39.8µM*
Cc1nnc2ccc(-c3cccc(NC(=O)c4ccc(Cl)nc4)c3)nn12	-28.5	0.0	4.2%	3.8%	-14.0%	-35.7%
COc1ccc(N2CCN(C(=O)c3ccc(N(C)S(=O)(=O)c4ccc(C)cc4)cc3)CC2)cc1	8.0	-29.5	?	?	?	-3.8%[0.501 µM]
O=C(Nc1ccc(S(=O)(=O)N(Cc2ccccc2)c2ccccc2)cc1)c1ccc(F)cc1	.	.	-11.6%	39.9%	-14.9%	-1.5%[59 µM]
O=C(NCC(c1ccccc1)c1ccccc1)c1nn(-c2ccccc2Cl)nc1CO	.	.	-0.2%	34.2%	-14.8%	9.7%[59 µM]
CCC(=O)Nc1nnc(Sc2ccc(N(C)C)cc2)s1	10.3	-5.0	-28.9%	9.3%	-32.4%	?
CCc1ccc(C(=O)/C=C/c2ccc([N+](=O)[O-])o2)cc1	-9.8	-22.8	?	?	?	31.6µM*
Cc1cnn(C(=S)NCC2CCCO2)c1 (centres undefined)	-9.5	4.0	-2.1%	47.2%	4.47µM*	31.6µM*
COc1cc2c(cc1OC)-c1n[nH]c(=S)n1C(C)(C)C2	-11.3	5.0	-2.7%	41.0%	39.8µM*	3.98µM*
CCOC(=O)CNC=C(C(=O)OCC)C(=O)OCC	-0.9	13.0	0.5%	19.3%	-13.4%	9.9%[59 µM]
Cc1ccccc1OCCn1c(=N)n(C(C)C)c2ccccc21	.	.	0.4%	4.8%	-20.4%	-36.9%[59 µM]
COc1ccc(NC(=O)CNCc2cccs2)c(OC)c1	5.7	4.9	.	.	.	.
CCOc1cc(/C=N/Nc2nc(-c3cccc(S(=O)(=O)N4CCCC4)c3)cs2)ccc1O	?	?	?	-6.7%	?	35.5µM*
Fc1cc2[nH]c(=S)[nH]c2cc1Cl	4.0	1.6	-2.5%	8.2%	-10.6%	6.31µM*

Compound activity (PubChem)
